HCV inh: inhibitors of hepatitis C virus infection. Potency, µM (doses to about 41.8 µM), actives largely listed as inhibitors. Huh7.5.1 HCVcc-Cre infection, luciferase reporter, 44 h. 3.4% of 340,000 active
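Reporter virus HCVcc-Cre (~0.5 moi) infects cells exposed to compound; seeding density 1,000 cells/well with 4 h settling beforehand. Luminescence, 15 sec read, taken 44 h post-infection following a 15 min RT substrate incubation.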
SARS PLP yeast: blocks SARS-CoV papain-like protease in a yeast assay. 0.19% of 330,000 active. S. cerevisiae expressing SARS-CoV PLpro, growth rescue. Potency, µM (series often up to 32.9 µM), actives largely listed as activators. AID 485353; calls by dose curve; further: nearly all actives have a fitted effect of over 55% in size
Pf growth 48h: inhibits P. falciparum growth in the first generation, 48 h; P. falciparum luciferase growth in erythrocytes, 48 h; Potency, µM (series often up to 28.7 µM), usual class: inhibitors; 5.9% of 310,000 active; AID 504832
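First compound was added to culture medium, then infected red cells at 0.1% parasitemia and 2% hematocrit (final). After incubation at 37 C under 5% CO2, luciferase detection reagent was dispensed and light output recorded.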
Sm TGR inh: S. mansoni TGR enzyme inhibition; Q962Y6; 3% of 360,000 active; AID 485364; purified TGR, DTNB reduction, TNB absorbance 405 nm; Potency, µM (titrated, usually from 114 µM), usual class: inhibitors; further: nearly all actives have a fitted effect of over 60% in size
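TGR 20 nM + NADPH 100 uM (dispensed conc.), cpd preinc 15 min RT; start with NADPH (500 uM addition) then DTNB (15 mM addition). Kinetic TNB absorbance, 405 nm filter. Four-parameter Hill fit across titration.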
Pf growth 96h: P. falciparum growth inhibition at 96 hour, primary screen for plastid delayed-death inhibitors | AID 504834 | P. falciparum luciferase reporter growth, 96 h | 6.9% of 320,000 active | Potency, µM (series often up to 28.7 µM), actives largely listed as inhibitors
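Compounds incubated with erythrocytes infected by luciferase-expressing P. falciparum (2% hematocrit, 0.05% parasitemia final) for 96 hours, 37 C in 5% CO2. Growth inhibition scored as decreased luciferase luminescence.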
HCMV inh: human cytomegalovirus inhibition; activity change, negative = inhibition, % at 57.5 µM; HFF cells, HCMV-luciferase reporter, 72 h; active compounds read low; 4.5% of 410,000 active; in the data active means activity change below about -60%; inconclusive means no clear call, values can overlap the other calls; inactive means above about -39%
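HFF cells seeded 16 h at 37C, treated with compounds, infected with luciferase-reporter HCMV at MOI 1 PFU/cell; luciferase read at 72 h post infection, normalized to buffer-only and Salinomycin controls.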
Each line names hits and unclear results; the compound was inactive in the other large screens; ! = repeats disagree. Hits are enriched below; roughly 15% of the tested compounds scored in any of these assays. Unless noted, the call rests on the fitted dose curve; in most records, active means well fitted curve in the direction sought with a large enough effect; inconclusive means small, poorly fitted or top-dose-only effect, or another doubt; inactive means no such curve, though single readings can be large; an effect the other way counts as inactive or inconclusive.

Cn1c(CCc2ccccc2)n[nH]c1=S	none
CCN(CC)C(CNC(=O)CSc1nnnn1-c1c(C)cccc1C)c1ccco1 (configuration not stated)	Pf growth 48h inconclusive
CCOc1ccc(CNC(=O)c2ccc(-c3nc(CS(=O)(=O)c4ccccc4)c(C)o3)cc2)cc1	none (no result: HCV inh, SARS PLP yeast, Pf growth 48h, Pf growth 96h)
COc1ccccc1C1=NOC(COc2ccc3c(C)cc(=O)oc3c2)C1 (configuration not stated)	HCV inh inconclusive, HCMV inh -95
O=C(NCCN1CCN(Cc2ccccc2)CC1)C1c2ccccc2C(=O)N2CCc3ccccc3C12 (configuration not stated)	Pf growth 48h inconclusive
CCN1CCN(C(=O)CS(=O)Cc2nc(-c3cccc(C)c3)oc2C)CC1 (configuration not stated)	Sm TGR inh 40µM
Cc1ccc(C2CC(c3ccc(Br)cc3)=NN2C(=O)CSC2=NN3CCCC(=O)N=C3S2)cc1 (configuration not stated)	HCV inh inconclusive, Pf growth 48h 11.7µM
COc1ccc(CCc2nnc(CCC(=O)NCc3cnc4ccccn34)o2)cc1	Pf growth 96h 10.4µM
CC(C)CCOc1ncnc2c1sc1nc3c(cc12)CSC(C)(C)C3	HCV inh inconclusive, Pf growth 48h 12µM, Pf growth 96h inconclusive
Cc1ccc(C(=O)c2sc(Nc3ccccc3F)c(S(=O)(=O)c3ccccc3)c2N)c(C)c1	none (no result: HCV inh, SARS PLP yeast, Pf growth 48h, Pf growth 96h)
CCOC(=O)c1nnn(C(CC)C(=O)Nc2c(C)cccc2C)c1C(=O)OCC (configuration not stated)	none (no result: HCV inh, SARS PLP yeast, Pf growth 48h, Pf growth 96h)
COc1ccc2c(C(=O)CN3CCN(c4ccccc4)CC3)c[nH]c2c1	none (no result: Pf growth 48h)
COCC(=O)N1CCC(Oc2ccc(C(=O)N(C)CCCC3CCCC3)cc2)CC1	HCV inh inconclusive, HCMV inh -67
Cc1cccc2nc(=S)n(C(=O)c3ccco3)n12	Sm TGR inh 22µM
CC1CCN(Cc2c(C(=O)O)nnn2-c2nonc2N)CC1	Pf growth 96h 1.47µM (no result: Sm TGR inh)
O=C(CN1CCSc2ccccc21)NCc1ccccc1F	none (no result: HCV inh, SARS PLP yeast, Pf growth 48h, Pf growth 96h)
C#CCOCCOCCOCCNc1nc(N2CCN(C(=O)Cn3cc(CCCCN)nn3)CC2)nc(N2CCN(C(=O)[C@H]([C@@H](C)CC)n3cc(CCCN=C(N)N)nn3)CC2)n1	Pf growth 48h 0.738µM, Pf growth 96h inconclusive
O=C(O)c1cc(C(=O)O)c(-c2ccccc2)c(C(=O)O)c1	Pf growth 48h 2.9µM, Pf growth 96h inconclusive
Nc1ccc(N2CCOCC2)cc1C(F)(F)F	none
Cc1cccc(N(C)C(=O)c2cc3c(=O)oc4ccc(C)cc4c3s2)c1	none (no result: HCV inh, SARS PLP yeast, Pf growth 48h, Pf growth 96h)
COc1ccccc1N1CCN(Cc2ccco2)CC1	Pf growth 48h 2.3µM
O=C(Nc1cccc([N+](=O)[O-])c1)c1ccc2snnc2c1	HCMV inh inconclusive
O=C(CCl)NC(Cc1ccccc1)c1ccccc1 (configuration not stated)	Pf growth 48h inconclusive, Sm TGR inh 22.4µM, Pf growth 96h 10.4µM
CCn1c(=S)sc2c(=O)n(-c3ccccc3)c(=S)[nH]c21	Sm TGR inh 22µM, HCMV inh -94
Cc1ccc(S(=O)(=O)Nc2cccnc2Oc2ccc(Cl)cc2)cc1	Pf growth 48h inconclusive, Pf growth 96h inconclusive
O=C(NCCCn1ccnc1)c1nn2c(C(F)(F)F)cc(-c3ccccc3)nc2c1Cl	HCV inh 10µM, Pf growth 48h 14.7µM
Cc1cnc(CN2CCc3c([nH]c4ccccc34)C2C2CCCCC2)[nH]1 (configuration not stated)	HCV inh inconclusive, Pf growth 96h inconclusive
Cc1ccc(NC(=O)CSc2nc(O)cc(=O)n2-c2ccc(C)cc2)cc1	Pf growth 48h 13.1µM, Pf growth 96h inconclusive
COc1ccccc1N1CCN(C(=O)c2cc3c(=O)oc4ccc(C)cc4c3s2)CC1	none (no result: HCV inh, SARS PLP yeast, Pf growth 48h, Pf growth 96h)
Cc1coc2cc3oc(=O)c4c(c3cc12)CCC4	none (no result: Pf growth 96h, HCMV inh)
COC(=O)[C@@]1(Cc2ccc(F)cc2)[C@H]2c3cc(C(=O)N(C)C)n(Cc4c(CO)[nH]cc(C)c4=O)c3C[C@H]2CN1C(=O)c1ccccc1	Pf growth 48h 1.3µM, Pf growth 96h 1.9µM
Cc1cc(N2CCC(C)CC2)nc2ccc(NC(=O)CCC(=O)N3CCN(c4ccccc4F)CC3)cc12	none (no result: HCV inh, SARS PLP yeast, Pf growth 48h, Pf growth 96h)
COc1ccc(N2C(=O)CCC(C(=O)NCc3ccccn3)C2c2ccc(OC)c(OC)c2)cc1 (configuration not stated)	Pf growth 96h 4.7µM
COc1ccc(N(CC(=O)Nc2ccc(C)cn2)S(=O)(=O)c2c(C)noc2C)cc1	HCMV inh inconclusive
O=C1CN(S(=O)(=O)c2cccc(Br)c2)CCN1	none (no result: Pf growth 48h, Sm TGR inh, Pf growth 96h)
Cc1nnc(C)c2c(C)n(-c3ccc(Cl)c(N)c3)c(C)c12	HCV inh inconclusive, Pf growth 96h 13.1µM
Cc1ccc(NC(=O)C2CCN(c3ncnc4c3nc3n4CCCCC3)CC2)cc1Cl	HCV inh inconclusive
C#CCOCCOCCOCCNc1nc(N2CCN(C(=O)[C@H]([C@@H](C)CC)n3cc(CCCCN)nn3)CC2)nc(N2CCN(C(=O)[C@H]([C@@H](C)CC)n3cc(CCCN=C(N)N)nn3)CC2)n1	Pf growth 48h inconclusive, Pf growth 96h 7.4µM
CCc1cc2c(=O)c(-c3nc4ccccc4n3C)coc2c(CN2CCCCC2)c1O	Pf growth 96h 2.94µM
CCOC(=O)c1[nH]c(C)c(C(=O)NCCc2ccc(OC)cc2)c1C	Pf growth 48h inconclusive, Pf growth 96h 4.7µM
Cc1ccc(C(=O)Oc2cc(N)n(S(=O)(=O)c3ccc(C)cc3)n2)cc1	none
COC(=O)c1ccccc1NC(=O)CSc1nc2ccsc2c(=O)n1CCCCC(=O)O	none (no result: HCV inh, SARS PLP yeast, Pf growth 48h, Sm TGR inh, Pf growth 96h)
C#CCOCCOCCOCCNc1nc(N2CCN(C(=O)[C@H]([C@@H](C)O)n3cc(CCCCN)nn3)CC2)nc(N2CCN(C(=O)[C@H]([C@@H](C)CC)n3cc(CCCN=C(N)N)nn3)CC2)n1	Pf growth 48h inconclusive, Pf growth 96h 4.7µM
Cc1ccc(NC(=O)c2cc(-c3ccccc3)nn2-c2ccccc2)c(Br)c1	HCV inh inconclusive, Pf growth 48h inconclusive, Pf growth 96h 11.7µM
CC1=CC(C)(C)Nc2ccc(OC(=O)CN3C(=O)c4cccc5cccc(c45)C3=O)cc21	HCV inh inconclusive, Pf growth 48h 7.4µM, Sm TGR inh inconclusive, Pf growth 96h inconclusive, HCMV inh -78
O=C(c1ccco1)N1CCC(c2nc3c(nnn3Cc3ccc(F)cc3)c(=O)[nH]2)CC1	Pf growth 48h inconclusive
CCOC(=O)c1c(NC(=O)C(C)OC(=O)C2=COCCO2)sc2c1CCCC2 (configuration not stated)	HCV inh 13µM, Pf growth 48h inconclusive, Pf growth 96h inconclusive (no result: HCMV inh)

Screening data deposited in PubChem BioAssay by National Center for Advancing Translational Sciences (NCATS).
